About 83,000 compounds went through this panel and 20% of them were active in at least one assay; those are over-represented in the sample as a whole.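 96-well plates, one dose, 48 hours. Percent growth reported; active if below 10.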 Unmarked numbers belong to inactive results. Activity calls are given as the source filed them.

For the experiment, the system named is MDA-MB-468 breast. In words: NCI-60 one-dose screen, 48 h (100 = growth as untreated, 0 = no growth, -100 = all killed). The note with it: 10 µM. As for the experimental part: Growth inhibition of the MDA-MB-468 human Breast tumor cell line is measured as a screen for anti-cancer activity. Cells are grown in 96 well plates and exposed to the test compound for 48 hours. Compounds are tested at a single concentration, which is 10^-5 M for most compounds. The reported endpoint is percent growth (GI% or GIPRCNT), where numbers from 0 - 100% represent growth inhibition, and numbers from -100% - 0 represent cell death. For example, a value of 40 represents 60% growth inhibition. A value of 0 means no net growth occurred over the course of the experiment. A value of -40 indicates 40% of cells at the beginning of the experiment died by the end of the experiment. A value of -100 means all cells are dead at the end of the experiment.
NCI-60 Human Tumor Cell Lines Screen was performed using the standard one-dose NCI protocol, which is described in more detail at https://dtp.cancer.gov/discovery_development/nci-60/default.htm.
Compounds with GIPRCNT values below 10 were considered active. Activity score was based on GIPRCNT using the following formula: […]
Score is 0 for GIPRCNT values of 100 or above, 50 for GIPRCNT values of 0, and 100 for GIPRCNT values of -100.
On to `CC(=O)Oc1ccccc1C(=O)Oc1ccc(C(=O)/C=C/c2ccncc2)cc1`, for which the growth is -59.3% (active). To `COc1ccc(NC(=O)Cn2c(/C=C/c3ccc(N(C)C)cc3)nc3ccccc3c2=O)cc1` belongs -25.4% (active).

Consider `Cc1ccn2c(C(=O)c3ccc(Br)cc3)cc(-c3cc(-c4ccc(N(C)C)cc4)c(C#N)c(N)n3)c2c1`, for which the growth is -15% (active). The same measure for `C=C[C@@]12CN3CC[C@]1(O)[C@@](C(=O)OC)(CO2)c1[nH]c2ccccc2c1C3`: -8.94% (active); for `COC1=C[C@]23CCC(=O)N2CCc2cc4c(cc2[C@@H]3[C@@H]1OC(=O)CCCC(C)C)OCO4`: 6.02% (active). To `CN1CCN(c2ccc(C(=O)/C=C/c3ccc(OC(F)F)cc3)cc2)CC1` belongs -60.7% (active); to `CN1CCN(c2ccc(Nc3nc(NCCCNC(=O)c4ccccc4)c4sccc4n3)cc2)CC1`, 68.4%; to `O=C1Nc2cc(-c3ccc(NC(=O)c4cccs4)cc3)ccc2/C1=C/c1ccc[nH]1`, -19.7% (active). The same measure for `C/C(=N\N=C\c1ccc(Cl)c([N+](=O)[O-])c1)c1ccc2c(c1)Nc1ccccc1S2`: -29.3% (active). On to `N#Cc1c(-c2ccc(F)cc2)nc(SCc2ccc(F)cc2)nc1N1CCOCC1`, for which the growth was 62.1%. The same measure for `Cc1ccc2nc3c(nc2c1)c1cc(I)ccc1n3CCN(C)C`: 5.08% (active); for `Cc1ccc(C(=O)NCCCNc2nc(Nc3ccc(N4CCN(C)CC4)cc3)nc3ccsc23)cc1`: 45.4%.

`COC[C@@H](CC(C)C)N=C1N/C(=C\c2ccc3ncsc3c2)C(=O)N1C`: the growth was -5.24% (active). On to `O=C(Cn1cc(CSc2nnc3oc4ccccc4n23)nn1)Nc1cccc(Cl)c1`, for which the growth was 37.7%. In the case of `CS(=O)(=O)Nc1ccc(-c2ccc3c(c2)ncn3-c2ccc(NC(=O)Nc3ccc(Cl)c(C(F)(F)F)c3)cc2)cc1`, the growth was -50.7% (active). Take `NS(=O)(=O)c1ccc(NC(=O)CSc2ccc(-c3ccc(Cl)cc3)nn2)c(Br)c1`: the growth was -3.52% (active). To `O=C(CNc1nc(-c2ccccc2)cs1)Nc1ccc(Cl)cc1` belongs -81.2% (active); to `CN1CCO/C1=C(/NC(=O)c1ccc(Cl)cc1)[P+](c1ccccc1)(c1ccccc1)c1ccccc1`, -19.6% (active). The same measure for `O=C(NO)c1ccc(-c2nc3ccc4[nH]ncc4c3c3c2CCCC3)cc1`: -90.3% (active); for `O=C(Nc1cccc(-c2cn(-c3ccc4oc(=O)ccc4c3)nn2)c1)Nc1cc(C(F)(F)F)cc(C(F)(F)F)c1`: -23.3% (active). To `O=C1CCC(N2Cc3cc(CC(=O)Nc4ccc(N5CCCCC5)cc4)ccc3C2=O)C(=O)N1` (stereo not given) belongs -16.4% (active). As for `Cc1ccc(CNC(=O)Cc2ccc3c(c2)CN(C2CCC(=O)NC2=O)C3=O)cc1` (stereo not given), the growth was -50.8% (active). To `CN1CCN(c2ccc(Nc3nc(NCCNC(=O)c4ccc(C(F)(F)F)cc4)c4sccc4n3)cc2)CC1` belongs 5.65% (active); to `O=C(/C=C/Nc1ccc(F)cc1F)c1ccc2c(c1)Nc1ccccc1S2`, 41.9%. The same measure for `N#Cc1ccc(-c2nn(-c3ccc(C(=O)O)cc3)cc2CNc2cccc(Br)c2)cc1`: 66%. The same measure for `COc1cc(/C=C/C(=O)c2ccc(C(F)(F)F)cc2)ccc1Oc1nc(Nc2ccc(F)cc2)nc(N(C)C)n1`: 66.4%.

With `COc1ccc(/C(CSc2nnc(-c3c[nH]c4ccccc34)n2-c2ccccc2)=N/O)cc1`, the growth is 0.589% (active). The same measure for `N#Cc1c(Cl)nc(SCc2ccc(F)cc2)nc1-c1ccc(F)cc1`: 112%; for `Cc1cccc2cc(-c3cc(-c4ccccc4)nc(=S)[nH]3)c(Cl)nc12`: 90.6%. To `COc1ccccc1[C@H]1C(C(=O)c2ccc(Cl)cc2)C2(N[C@@H]1c1ccccc1)C(=O)Nc1ccc(Cl)cc12` (stereo not given in full) belongs -43.9% (active). To `COc1ccc(-c2nc(S(=O)(=O)c3ccc(C)cc3)c(S(C)(=O)=O)o2)cc1` belongs -92.9% (active); to `O=C(Nc1nc2ccc([N+](=O)[O-])cc2s1)Nc1ccccc1I`, -25.8% (active). Regarding `COc1ccc(CN2[C@@H](C(=O)NCc3ccc(C(=O)NO)cc3)Cc3c([nH]c4ccccc34)[C@@H]2C2CC2)cc1`, the growth is -3.5% (active). To `CC1(c2ccccc2)NC(=O)N(CC(=O)Nc2ccc(C(=O)/C=C/c3ccccc3)cc2)C1=O` (stereo not given) belongs -2.64% (active); to `COc1csc(/C=N/NC(=O)c2[nH]c3ccc(Br)cc3c2-c2ccccc2)c1`, -18% (active); to `O=C1NC(=NC23CC4CC(CC(C4)C2)C3)N/C1=C\c1ccc2ncoc2c1`, -60% (active).

With `O=c1[nH]c2ccc(Cl)cc2cc1CSc1ccc(Nc2nccc(-c3ccc(Cl)cc3)n2)cc1`, the growth was -20.1% (active). The same measure for `COc1cccc(/C=N/NC(=O)c2ccc3nc(-c4ccc(Cl)cc4)[nH]c3c2)c1O`: -96.1% (active). For `COC1CC(Cn2cc(COc3ccc4ccc(=O)oc4c3)nn2)C(OCc2ccccc2)C(OCc2ccccc2)C1OCc1ccccc1` (stereo not given), the growth is 93.4%. The same measure for `Cc1noc2c(Cc3ccccc3)nn(CC(=O)N/N=C/c3ccc(F)cc3)c(=O)c12`: 85.4%.

Source of the values: PubChem BioAssay (NCI).
